According to PubChem BioAssay (Tox21):
Several values for one entry are separate records, joined by “and”; a condition that tells them apart may be missing. Identical values can stand only once. A structure can be active in one record and inactive in another. Activity calls are given as the source filed them. A call without a number means that no potency is given here. Unless noted, calls follow the shape of the dose curve; as a rule, active = well fitted curve in the direction sought with a large enough effect in the repeat runs; inconclusive = weak or mixed curves; inactive = no such curve, though single readings can be large; an effect the other way counts as inactive or inconclusive.

Tests used:
[1] = qHTS assay to identify small molecule antagonists of the thyroid receptor (TR) signaling pathway - cell viability counter screen (AID 743064); also: nearly all actives have a fitted effect of over 50% in size
In short: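 Compounds were tested on GH3.TRE-Luc cells in the presence of T3 at 1 nM final. Following 23.5 h at 37 °C, cell viability was quantified by CellTiter-Fluor.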

[2] = qHTS assay to identify small molecule antagonists of the thyroid receptor (TR) signaling pathway (AID 743065); also: nearly all actives have a fitted effect of over 55% in size
In short: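 Antagonism measured as loss of luciferase signal in GH3 cells stably carrying a TRE-luciferase reporter, co-treated with compound and T3 (1 nM final) for 23.5 h at 37 C. Viability was read in the same well by CellTiter-Fluor.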

[3] = system: thyroid hormone receptor (rat, GH3 cells); test: qHTS assay to identify small molecule agonists of the thyroid receptor (TR) signaling pathway (AID 743066; calls by dose curve)
[4] = molecular target: Estrogen receptor (Homo sapiens) (UniProt P03372); test: qHTS assay to identify small molecule antagonists of the estrogen receptor alpha (ER-alpha) signaling pathway (AID 743069; active = well fitted curve in the direction sought with a large enough effect in the signal ratio in the repeat runs, not every such curve was filed as active; inconclusive = weak or mixed curves, or effect the other way; inactive = no such curve, though single readings can be large or run the other way; the % refers to the signal ratio)
Chain of Estrogen receptor (Homo sapiens) (P03372 whole entry, looked up): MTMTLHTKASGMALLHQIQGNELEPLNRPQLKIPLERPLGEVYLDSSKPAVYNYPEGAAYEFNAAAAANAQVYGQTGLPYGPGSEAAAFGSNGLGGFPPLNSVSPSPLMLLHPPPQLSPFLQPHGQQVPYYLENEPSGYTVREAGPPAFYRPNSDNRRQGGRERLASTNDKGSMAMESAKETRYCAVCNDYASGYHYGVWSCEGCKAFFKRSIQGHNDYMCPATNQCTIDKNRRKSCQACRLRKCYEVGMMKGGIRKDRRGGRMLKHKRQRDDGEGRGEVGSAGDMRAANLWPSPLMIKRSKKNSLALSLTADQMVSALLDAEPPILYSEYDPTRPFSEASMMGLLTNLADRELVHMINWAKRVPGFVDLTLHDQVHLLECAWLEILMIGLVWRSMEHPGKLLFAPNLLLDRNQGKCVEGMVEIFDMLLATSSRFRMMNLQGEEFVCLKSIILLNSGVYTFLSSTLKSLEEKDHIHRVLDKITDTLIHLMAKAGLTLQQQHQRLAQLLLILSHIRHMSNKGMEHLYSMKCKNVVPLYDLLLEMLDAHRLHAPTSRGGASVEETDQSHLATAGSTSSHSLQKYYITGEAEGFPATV
In short: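 Compound effects are measured against 17beta-estradiol stimulation in HEK293 cells with a UAS-controlled beta-lactamase reporter for ER-alpha. Exposure lasts 18 hr at 37C; LiveBLAzer B/G FRET substrate follows for 2 hr at room temperature.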

[5] = qHTS assay to identify small molecule antagonists of the estrogen receptor alpha (ER-alpha) signaling pathway - cell viability counter screen (AID 743074; calls by dose curve;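 also: HEK293 cells carrying ER-alpha-UAS-bla reporter stimulated with 17beta-estradiol; nearly all actives have a fitted effect of over 45% in size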)
[6] = molecular target: Estrogen receptor (Homo sapiens) (UniProt P03372); test: qHTS assay to identify small molecule agonists of the estrogen receptor alpha (ER-alpha) signaling pathway (AID 743075; calls by dose curve)
[7] = molecular target: Estrogen receptor (Homo sapiens) (UniProt P03372); test: qHTS assay to identify small molecule agonists of the estrogen receptor alpha (ER-alpha) signaling pathway using the BG1 cell line (AID 743079); also: nearly all actives have a fitted effect of over 20% in size
[8] = qHTS assay to identify small molecule antagonists of the estrogen receptor alpha (ER-alpha) signaling pathway using the BG1 cell line (AID 743080; calls by dose curve;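 also: BG1 cells stimulated with 17beta-estradiol alongside compound; nearly all actives have a fitted effect of over 25% in size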); settings: BG1Luc4E2 ERE-luciferase antagonist mode, luminescence; activity change, negative = inhibition: at 70.3 µM (top of the series)
In short: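 Quantitative HTS on the Tox21 10K library: BG1 cells with endogenous ER-alpha and ERE-luciferase reporter, 17beta-estradiol stimulation, 21.5 h compound exposure, luminescence endpoint with parallel fluorescence cytotoxicity counter-read.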

[9] = qHTS assay to identify small molecule antagonists of the estrogen receptor alpha (ER-alpha) signaling pathway using the BG1 cell line - cell viability counter screen (AID 743081);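 also: compound given together with 17beta-estradiol as the ER stimulus; nearly all actives have a fitted effect of over 45% in size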
[10] = molecular target: Aromatase (Homo sapiens) (UniProt P11511); test: qHTS assay to identify aromatase inhibitors (AID 743083); also: nearly all actives have a fitted effect of over 55% in size
Chain of Aromatase (Homo sapiens) (P11511 whole entry, looked up): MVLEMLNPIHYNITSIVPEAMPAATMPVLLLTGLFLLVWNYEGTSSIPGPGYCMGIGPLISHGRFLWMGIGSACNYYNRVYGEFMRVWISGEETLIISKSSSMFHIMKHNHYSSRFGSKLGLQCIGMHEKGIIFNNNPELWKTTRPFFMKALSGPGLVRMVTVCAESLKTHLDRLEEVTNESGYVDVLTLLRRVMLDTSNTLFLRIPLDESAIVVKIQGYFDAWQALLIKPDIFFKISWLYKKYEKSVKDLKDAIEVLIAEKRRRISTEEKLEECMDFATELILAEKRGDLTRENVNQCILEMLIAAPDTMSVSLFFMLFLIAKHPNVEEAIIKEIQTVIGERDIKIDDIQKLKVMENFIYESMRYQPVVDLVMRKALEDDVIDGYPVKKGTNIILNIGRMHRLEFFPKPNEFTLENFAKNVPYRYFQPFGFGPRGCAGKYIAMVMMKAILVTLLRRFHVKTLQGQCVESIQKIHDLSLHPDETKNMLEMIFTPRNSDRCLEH
Potency is read from the fitted curve at half-maximal effect.

Row | SMILES | Potency [1] | Potency [2] | Potency [3] | Potency [4] | Potency [5] | Potency [6] | Potency [7] | Potency [8] | Potency [9] | Potency [10] | activity change, negative = inhibition [8]
1 | CN(N=O)C(=O)N[C@@H]1[C@@H](O)[C@H](O)[C@@H](CO)O[C@@H]1O | inactive | inactive | inactive | inactive | inactive | inactive | inactive | inactive | inactive | inactive | 
2 | Cc1cccc(C)c1 | inactive | inactive | inactive | inactive | inactive | inactive and 1.34 µM [inconclusive] (active) | inactive and 26.5 µM (active) | inactive | inactive | inactive | 
3 | O=c1[nH]cnc2c1ncn2[C@H]1CC[C@@H](CO)O1 | inactive | inactive | inactive and 1.31 µM (active) | inactive | inactive | inactive | inactive | inactive | inactive | inactive | 
4 | COc1ccc2c(c1)c(CC(=O)O)c(C)n2C(=O)c1ccc(Cl)cc1 | inactive | inactive | inactive | inactive | inactive | inactive | inactive | inactive | inactive | inactive | 
5 | Nc1c2c(nc3ccccc13)CCCC2 | inactive | inactive | inactive | inactive | inactive | inactive | inactive and 24.3 µM (active) |  | inactive | inactive | 
6 | CCN(CC)C(=O)c1cccc(C)c1 | inactive | inactive | inactive | inactive | inactive | 21.3 µM [inconclusive] (active) and inactive | 2.66 µM (active) and inactive | inactive | inactive | inactive | 
7 | CN1CCC[C@H]1c1cccnc1 | inactive | inactive | inactive |  | inactive |  |  | inactive | inactive | inactive | 
8 | NC1CCCCC1 | inactive | inactive | inactive | inactive | inactive | inactive | inactive | inactive | inactive | inactive | 
9 | O=C1OC2(c3ccccc31)c1cc(Br)c(O)c(Br)c1Oc1c2cc(Br)c(O)c1Br | 6.68 µM (active) and 5.53 µM (active) and 7.91 µM (active) | inactive | inactive |  | inactive | inactive | inactive | inactive | 11.9 µM (active) and 3.91 µM (active) and 8.88 µM (active) | inactive | 
10 | CC(C)C(=O)Nc1ccc([N+](=O)[O-])c(C(F)(F)F)c1 | inactive | 62.9 µM (active) | inactive | inactive and 49 µM [inhibitor] (active) | inactive | inactive |  | 29.8 µM (active) and 49.9 µM (active) | inactive | inactive and 62.9 µM (active) | 
11 | CCCCC1(COC(=O)CCC(=O)O)C(=O)N(c2ccccc2)N(c2ccccc2)C1=O | inactive | inactive | inactive | inactive | inactive | inactive | inactive | inactive | inactive | inactive | 
12 | CCOC(N)=O | inactive | inactive | inactive | inactive | inactive | inactive | inactive | inactive | inactive | inactive | 
13 | COc1ccc(C(Cl)=C(c2ccc(OC)cc2)c2ccc(OC)cc2)cc1 | inactive | 11.9 µM (active) and 6.08 µM (active) and 7.7 µM (active) | inactive | 1.51 µM [inconclusive] (active) and 1.54 µM [inconclusive] (active) and 1.23 µM [inconclusive] (active) | inactive | inactive | inactive | 18.8 µM (active) and 12.1 µM (active) and 9.69 µM (active) | inactive | 8.59 µM (active) and 12.2 µM (active) | 
14 | Cc1ncc([N+](=O)[O-])n1CCO | inactive | inactive | inactive | inactive | inactive | inactive | inactive | inactive | inactive | inactive | 
15 | Cc1ncc([N+](=O)[O-])n1C | inactive | inactive | inactive | inactive | inactive | inactive | inactive | inactive | inactive | inactive | 
16 | NC(CO)(CO)CO | inactive | inactive | inactive and 9.69 µM (active) | inactive | inactive | inactive | inactive | inactive | inactive | inactive | 
17 | CCCc1cc(=O)[nH]c(=S)[nH]1 | inactive | inactive | inactive | inactive | inactive | inactive | 26.6 µM (active) and inactive | inactive | inactive | inactive | 

Row | SMILES | Potency [1] | Potency [2] | Potency [3] | Potency [4] | Potency [5] | Potency [6] | Potency [7] | Potency [8] | Potency [9] | Potency [10] | activity change, negative = inhibition [8]
18 | O=S1(=O)OC(c2ccc(O)cc2)(c2ccc(O)cc2)c2ccccc21 | 27.3 µM (active) | inactive | inactive | inactive | inactive | inactive | 15 µM (active) and inactive | inactive | 13.3 µM (active) and 27.3 µM (active) and 17.2 µM (active) | inactive | 
19 | CC12CCC(CC1)C(C)(C)O2 | inactive | inactive | inactive | inactive | inactive | inactive | inactive | inactive | inactive | inactive | 
20 | CCCCCCCCCCCCCCCC[N+](C)(C)Cc1ccccc1 | 18.8 µM (active) and 14.1 µM (active) and 24.8 µM (active) | 11.9 µM (active) and 8.91 µM (active) and 22.1 µM (active) | inactive |  | 19 µM (active) and 25.3 µM (active) and 31.4 µM (active) | inactive |  |  | inactive | 26.6 µM (active) and 50.1 µM (active) and 27.8 µM (active) | -23.2% (active)
21 | C=C(C)C(=O)OCC(C)O (configuration not stated) | inactive | inactive | inactive | inactive | inactive | inactive | inactive | inactive | inactive | inactive | 
22 | CCCCCCCC(=O)OCC(COC(=O)CCCCCCC)OC(=O)CCCCCCC | inactive | inactive | inactive | inactive | inactive | inactive | inactive | inactive | inactive | inactive | 
23 | CCc1nc(N)nc(N)c1-c1ccc(Cl)cc1 | 62.1 µM (active) | 10.6 µM (active) and 6.21 µM (active) and 9.69 µM (active) | inactive | inactive | 7.02 µM (active) | inactive |  | 23.7 µM (active) | inactive | inactive and 55.3 µM (active) | 
24 | Nc1ccc([N+](=O)[O-])cc1O | 36.4 µM (active) | 48.6 µM (active) | inactive | inactive |  | inactive | inactive | inactive |  | inactive | 
25 | NS(=O)(=O)c1cc2c(cc1Cl)NCNS2(=O)=O | inactive | inactive | inactive | inactive | inactive | inactive | inactive | inactive | inactive | inactive | 
26 | CN(C)CCOC(c1ccccc1)c1ccccc1 | 26.6 µM (active) and 19.4 µM (active) | 26.6 µM (active) and 48.6 µM (active) | inactive | inactive | inactive and 9.52 µM (active) | inactive | inactive | inactive | inactive |  | 
27 | CCOc1ccc(NC(C)=O)cc1 | inactive | inactive | inactive | inactive | inactive | inactive | inactive | inactive | inactive | inactive | 
28 | CN(C)C(=O)Nc1ccc(Cl)c(Cl)c1 | inactive | inactive | inactive | inactive | inactive | inactive | inactive | inactive | inactive | inactive | 
29 | CC(=O)CCC(=O)O | inactive |  | inactive | inactive | inactive | inactive | 15 µM (active) and inactive | inactive | inactive | inactive | 
30 | Nc1ccc(O)c([N+](=O)[O-])c1 | 45.7 µM (active) | inactive | inactive |  |  | inactive | inactive | inactive | 34 µM (active) | inactive | 
31 | COc1ccc(OC(F)(F)F)cc1CN[C@H]1CCCN[C@H]1c1ccccc1 | 24.3 µM (active) | 24.3 µM (active) |  | inactive |  | inactive |  |  | inactive |  | 
32 | CC(C)NCC(O)c1ccc(O)c(O)c1 (configuration not stated) | inactive | inactive | inactive |  | inactive |  |  |  | inactive | inactive | 
33 | CN(C)C(=S)SC(=S)N(C)C | 2.11 µM (active) and 1.98 µM (active) and 433 nM (active) | 1.68 µM (active) and 1.57 µM (active) and 306 nM (active) | inactive |  | inactive and 49 µM (active) |  |  |  | inactive | 2.98 µM (active) and 994 nM (active) and 243 nM (active) | 
